Several values for one entry are separate records, joined by “and”; a condition that tells them apart may be missing. Equal entries are not always repeated. Results filed as inconclusive are left out. Activity calls are given as the source filed them. Unless noted, cut-off not given; nearly all actives show AC50 up to about 26 µM.
How the values were obtained:
[1] = viability loss in pontine glioma line – cell-based, SU-DIPG-XVII, MIPE5.0, CellTiter-Glo, qHTS, dose response (AID 1347060); conditions: CellTiter-Glo ATP luminescence;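 on AC50: cells exposed to compound for 48 hours before viability readout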
[2] = viability loss in pontine glioma line – cell-based, SU-DIPG-XIII, MIPE5.0, CellTiter-Glo, qHTS, dose response (AID 1347064; cut-off not given, nearly all actives have AC50 up to about 23 µM;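 on AC50: cells exposed to compound for 48 hours before the viability read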); conditions: CellTiter-Glo ATP luminescence
[3] = viability loss in pontine glioma line – cell-based, SU-DIPG-XXV, MIPE5.0, CellTiter-Glo, qHTS, dose response (AID 1347065); conditions: CellTiter-Glo ATP luminescence;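 further: cells exposed to compound for 48 hours before ATP readout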
[4] = JHH-DIPG-1 glioma cell viability, MIPE5.0 library, CellTiter-Glo luminescence, qHTS (AID 1347067); conditions: JHH-DIPG-1 glioma viability, CellTiter-Glo ATP luminescence;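 further: cells exposed to compound for 48 hours before readout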
[5] = growth inhibition of DIPG cells – cell-based, MIPE5.0 library, qHTS (AID 1347068; cut-off not given, nearly all actives have IC50 up to about 30 µM;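 on IC50: cells exposed to compound for 48 hours before viability readout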); conditions: SU-DIPG-XXV viability
[6] = viability loss in pontine glioma line – cell-based, JHH-DIPG-1, MIPE4.0, CellTiter-Glo, qHTS, dose response (AID 1347062; cut-off not given, nearly all actives have AC50 up to about 27 µM); conditions: JHH-DIPG-1 viability, CellTiter-Glo ATP luminescence
[7] = growth inhibition of DIPG cells – cell-based, MIPE4.0 library, CellTiter-Glo luminescence, qHTS (AID 1347066; cut-off not given, nearly all actives have AC50 up to about 30 µM;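 further: cells exposed to compound for 48 hours before readout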); conditions: SU-DIPG-VI viability, CellTiter-Glo ATP luminescence
[8] = viability loss in pontine glioma line – cell-based, SU-DIPG-IV, MIPE4.0, CellTiter-Glo, qHTS, dose response (AID 1347063; cut-off not given, nearly all actives have AC50 up to about 30 µM;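 further: compound exposure lasted 48 hours before the viability readout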); conditions: CellTiter-Glo ATP luminescence
[9] = viability loss with induced miR-34 in A549 – imaging, A549 dox-inducible miR-34, nuclei and caspase counts, primary screen (AID 1347080;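 active means compounds whose cell count with miR-34 switched on is under 0.7 times the count with it off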); conditions: A549 miR-34 inducible, Hoechst nuclei count, 48 h
[10] = compounds altering HSF1 focus formation in cells – imaging, Selleck Cancer Library (AID 1347162; in the data active means plate-normalised HSF1 focus index below about 0.46); conditions: human cells, HSF1 nuclear foci imaging, at 10 µM; SSMD: measured here: HSF1 foci SSMD mean; cell count: measured here: cell number; plate-normalised HSF1 focus index: stronger effect = lower value
[11] = MELAS cybrid and Rieske KO viability enhancers – cell-based, MELAS cybrids, Rieske KO mouse fibroblasts, CellTiter-Glo, primary screen (AID 1508586;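 active means mean z-score across replicates of 1.96 or higher in either the MELAS or the Rieske mutant cell line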;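 further: z relative to plate mean and SD of compound and empty wells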); conditions: low glucose
[12] = viability loss in pontine glioma line – cell-based, SU-DIPG-XIII, MIPE4.0, CellTiter-Glo, qHTS, dose response (AID 1347061; cut-off not given, nearly all actives have AC50 up to about 37 µM;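 further: cells exposed to compound for 48 hours before readout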); conditions: CellTiter-Glo ATP luminescence
[13] = measured here: relative caspase fold change +Dox/-Dox
[14] = measured here: total cells with miR-34 induction, stronger effect = lower value
[15] = measured here: total cells without miR-34 induction
[16] = MELAS cybrid survival, CellTiter-Glo 48 h, stronger effect = higher value
[17] = Rieske KO mouse fibroblast survival, CellTiter-Glo 72 h

SMILES: COc1cc(C)[nH]c(=O)c1CNC(=O)c1c(C)n([C@H](C)C2CCOCC2)c2ccccc12
- outcome [1]: inactive
- outcome [2]: inactive
- outcome [3]: inactive
- outcome [4]: inactive

SMILES: COc1cc2c(cc1F)C(c1ccccc1Cl)=Nc1c(n[nH]c1C)N2
- AC50 [1]: 5.25 µM (active)
- AC50 [3]: 13.2 µM (active)
- AC50 [4]: 14.8 µM (active)
- outcome [5]: inactive

SMILES: CN(C)c1cc2c(cc1Sc1nc3c(N)nccc3n1CCNCC(C)(C)C)OCO2
- AC50 [1]: 0.59 µM (active)
- AC50 [2]: 1.32 µM (active)
- AC50 [3]: 0.661 µM (active)
- AC50 [4]: 1.32 µM (active)
- IC50 [5]: 2.95 µM (active)

SMILES: C=C(C)[C@@H]1CCC(C)=C[C@H]1c1c(O)cc(CCCCC)cc1O
- AC50 [1]: 26.3 µM (active)
- AC50 [2]: 23.5 µM (active)
- AC50 [4]: 23.5 µM (active)

SMILES: c1ccc2c(CN3CCNCC3)cccc2c1
- outcome [1]: inactive
- outcome [6]: inactive
- outcome [2]: inactive
- outcome [3]: inactive
- outcome [7]: inactive
- outcome [4]: inactive

SMILES: O=C(CBr)N1CC([N+](=O)[O-])([N+](=O)[O-])C1
- outcome [1]: inactive
- outcome [3]: inactive
- outcome [5]: inactive

SMILES: CC(N[C@H]1C[C@@H]1c1ccccc1)c1ccc2c(c1)OCCO2 (stereo partly drawn)
- outcome [1]: inactive
- outcome [6]: inactive
- outcome [2]: inactive
- outcome [3]: inactive
- outcome [4]: inactive
- outcome [5]: inactive

SMILES: CCN1C[C@]2(OC(=O)c3ccccc3NC(C)=O)CC[C@H](OC)[C@@]34[C@@H]2C[C@@H]([C@@H]13)[C@@]1(O)C[C@H](OC)[C@H]2C[C@@H]4[C@]1(O)[C@H]2OC
- outcome [1]: inactive
- outcome [6]: inactive
- outcome [8]: inactive
- outcome [2]: inactive
- outcome [3]: inactive
- outcome [7]: inactive
- outcome [4]: inactive
- outcome [5]: inactive

SMILES: CC(=O)Nc1ccc(OC[C@](C)(O)C(=O)Nc2ccc([N+](=O)[O-])c(C(F)(F)F)c2)cc1
- outcome [1]: inactive
- outcome [6]: inactive
- outcome [2]: inactive
- outcome [3]: inactive
- outcome [7]: inactive
- outcome [4]: inactive
- outcome [5]: inactive
- fold change ([9]; stronger effect = lower value): 0.963 (inactive)
- fold change [9, 13]: 0.857
- cell count [9, 14]: 7800
- cell count [9, 15]: 8100
- SSMD [10]: 0.174
- cell count [10]: 7020
- plate-normalised HSF1 focus index [10]: 1.01 (inactive)
- z-score [11, 16]: -0.592 (inactive)
- z-score [11, 17]: 0.733

SMILES: COc1cc(C(=O)N2CC[C@@H](O)[C@@H](N)C2)cc2nc(-c3cc4ccccc4n3CC3CC3)n(C)c12
- AC50 [1]: 23.5 µM (active)
- AC50 [2]: 23.5 µM (active)
- AC50 [3]: 29.5 µM (active)
- AC50 [4]: 23.5 µM (active)

SMILES: COc1ccc2c(c1)CN(C)CC2c1ccc(Cl)c(Cl)c1 (stereo not drawn)
- outcome [12]: inactive

SMILES: CN1[C@@H]2CC(O)C[C@H]1[C@@H]1O[C@@H]12 (stereo partly drawn)
- outcome [1]: inactive
- AC50 [8]: 16.6 µM (active)
- outcome [2]: inactive
- outcome [3]: inactive
- AC50 [7]: 16.6 µM (active)
- outcome [4]: inactive
- outcome [5]: inactive
- fold change ([9]; stronger effect = lower value, cell number ratio, induced over uninduced): 0.909 (inactive) and 0.934 (inactive)
- fold change [9, 13]: 0.912 and 0.808
- cell count [9, 14]: 8400 and 9480
- cell count [9, 15]: 9240 and 10200
- z-score [11, 16]: -0.234 (inactive) and -0.344 (inactive)
- z-score [11, 17]: -0.606 and 0.658

Source: PubChem BioAssay
